# Most compounds without a hit are left out; they make up all but 10% or so of the library.
# GLA inh pH 4.5: blocks human alpha-galactosidase A at pH 4.5 | activity change, negative = inhibition, % at 105 µM | P06280 | AID 1467 | 230,000 tested, under 10 active | purified enzyme, 4-MU-alpha-Gal fluorescence, pH 4.5;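 note: 0% = full activity with enzyme and -100% = basal without enzyme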
# Target sequence (P06280 whole entry, looked up): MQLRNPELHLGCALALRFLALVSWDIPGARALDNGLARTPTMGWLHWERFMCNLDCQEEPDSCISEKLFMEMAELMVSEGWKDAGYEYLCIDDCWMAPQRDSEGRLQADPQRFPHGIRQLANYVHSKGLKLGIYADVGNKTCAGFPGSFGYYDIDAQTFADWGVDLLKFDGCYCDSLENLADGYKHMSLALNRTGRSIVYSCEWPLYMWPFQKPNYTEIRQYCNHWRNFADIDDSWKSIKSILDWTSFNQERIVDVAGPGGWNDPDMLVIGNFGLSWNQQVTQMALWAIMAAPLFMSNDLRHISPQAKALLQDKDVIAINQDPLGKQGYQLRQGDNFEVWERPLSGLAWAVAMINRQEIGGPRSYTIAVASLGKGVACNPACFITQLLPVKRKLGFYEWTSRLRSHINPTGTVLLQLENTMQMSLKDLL
# HPGD inh: blocks human HPGD enzyme activity; Potency, µM, for inactives: at the top dose activity change, negative = inhibition, hits mostly inhibitors; 4.3% of 150,000 active; P15428; purified HPGD, NADH fluorescence kinetic, PGE2 substrate; AID 894; active = well fitted inhibition curve with a large enough effect, not every such curve was filed as active; inconclusive = small, poorly fitted or top-dose-only effect, or another doubt; inactive = no such curve, though single readings can be large or run the other way; note: potency is the fitted concentration of half-maximal effect
#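 NADH formation kinetics: reaction with 30 uM PGE2 and 1 mM NAD+ (final), 20 nM enzyme, Tris-HCl pH 8 with Tween 20, after 15 min compound preincubation at room temperature. Fluorescence change, last versus first of five reads.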
# PNC inhibitor: inhibitors of perinucleolar compartment assembly; activity change (PNC), negative = inhibition, % at 10 µM; PC3M PTB-GFP, PNC prevalence imaging, 16 h; hits give low values; 3.1% of 140,000 active;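 active = readout at or below -70, meaning at least 70% loss of cells showing the perinucleolar compartment, a nuclear body marking cancer cells; inconclusive = readout between -30 and a set limit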;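 note: plate controls were DMSO wells for no effect and camptothecin positive control wells for full effect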
#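 Compounds are pinned in duplicate onto adhered PC3M cells stably expressing GFP-tagged PTB and incubated 16 h at 37 C. Cells are then fixed, nuclei stained with Hoechst, and PNC-positive cells counted.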
# aGal spleen mod: inhibits or activates alpha-galactosidase in human spleen homogenate; human spleen homogenate, 4MU-alpha-Gal fluorescence, 40 min; Potency, µM (top dose mostly 80 µM), inactives show top-dose activity change, negative = inhibition, actives largely listed as inhibitors; 0.008% of 240,000 active;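 note: potency is the fitted concentration of half-maximal effect; 0% = enzyme with vehicle and -100% = no enzyme basal signal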
#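 Spleen homogenate 1 ug + cpd (titration) + 4-MU-alpha-D-galactopyranoside 1 mM; 37C 40 min; 50 mM citrate/phosphate pH 5.0, 0.01% Tween-20; stop pH 10; fluorescence 365/440; AC50 via Hill.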
# ALDH1A1 block: ALDH1A1 (human) enzyme inhibition; P00352; Purified ALDH1A1, NADH fluorescence, propionaldehyde substrate; Potency, µM (titrated, usually from 75.3 µM), for inactives: top-dose activity, negative = inhibition, usual class: inhibitors; 7.3% of 220,000 active; AID 1030; active = well fitted inhibition curve with a large enough effect, not every such curve was filed as active; inconclusive = small, poorly fitted or top-dose-only effect, or another doubt; inactive = no such curve, though single readings can be large or run the other way;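 note: potency is the fitted concentration of half-maximal effect; plate controls were no enzyme wells and a reference inhibitor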
# ALOX12 inhib: 12-hLO (ALOX12) enzyme inhibition. purified 12-hLO, xylenol orange hydroperoxide absorbance. Potency, µM (top dose mostly 57.1 µM), for inactives: at the highest dose activity change, negative = inhibition, usual class: inhibitors. 0.12% of 150,000 active; note: potency is the fitted concentration of half-maximal effect; nearly all actives have a fitted effect of over 55% in size
#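 Purified human 12hLO (150 nM final) was preincubated with compounds for 15 min at room temperature in 25 mM Hepes pH 7.0, 0.01% Triton X-100, then reacted with 40 uM arachidonic acid for 30 min. Hydroperoxide was detected with ferrous iron/xylenol orange.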
# Numbers without * were called inactive; u = inconclusive; x = not tested or not shown; [ ] = dose if it differs, or a comment. Unless noted, calls come from the whole dose curve; as a rule, active = well fitted curve in the direction sought with a large enough effect; inconclusive = small, poorly fitted or top-dose-only effect, or another doubt; inactive = no such curve, though single readings can be large; an effect the other way counts as inactive or inconclusive. Unless noted, % is set by controls: 0 for no effect and ±100 for the full control effect.
SMILES,GLA inh pH 4.5,HPGD inh,PNC inhibitor,aGal spleen mod,ALDH1A1 block,ALOX12 inhib
O=C(O)CCCc1ccc2ccccc2c1,x,-6%,x,x,-5%[13.5 µM],2%[11.4 µM]
Cc1ccc(C2=NC(C)(C)N=C2SCC(=O)Nc2ccc(Cl)cc2)cc1,-8,-24%,34,-2%,22µM*,-18%
COc1ccc(CN=C2NN=C(c3ccccc3)CS2)cc1,1,x,x,-1%,4.5µM*,x
O=C(C1=NN[C@@H]2C(=O)N(c3cccc(C(F)(F)F)c3)C(=O)[C@H]12)c1cnccn1,-3,x,x,1%,x,x
COc1ccc(CCN2C(=O)c3cccc4cccc(c34)C2=O)cc1OC,0,-7%,27,-8%,10%,-2%
COc1ncc2nc(-c3cn(C)c4ccccc34)c(=O)n(-c3ccccc3)c2n1,x,x,x,-1%,5%,x
N#CC(=C(\N)Sc1ccccc1N)/C(C#N)=C(/N)Sc1ccccc1N,-5,8.9µM*,x,-9%,x,x
CCC1Oc2ccccc2N(CC(=O)Nc2ccc3c(c2)OCCO3)C1=O (configuration not stated),-3,-4%,-94*,-2%,6%,0%
C=C(C)CN=C1SC(C(=O)Nc2sc3c(c2C(=O)OC)CCC3)C(N)=C1C(N)=O (configuration not stated),-11,u,26,4%,25µM*,-6%
COc1cc(CC(=O)OCC(=O)Nc2ccc(S(=O)(=O)N3CCCC3)cc2)cc(OC)c1OC,4,-3%,-24,7%,20µM*,-4%
S=c1[nH]nc(-c2ccccc2)n1/N=C/c1ccc(-c2ccccc2Cl)o1,-11,3.2µM*,-100*,-5%,7%,1%
O=C(CCCN1C(=O)c2cccc3cccc(c23)C1=O)N1CCN(c2ccccn2)CC1,2,-4%,27,7%,-12%,0%
CC(=O)O[C@]1(C(C)=O)CC[C@@H]2[C@@H]3C=C(Cl)C4=CC(=O)[C@H]5C[C@@H]5[C@]4(C)[C@H]3CC[C@]21C,-2,0%,x,-4%[29.1 µM],5%[20.9 µM],0%[25.6 µM]
CCCNC(=O)OC[C@H]1O[C@@H](CCO/N=C2/C[C@@H](O)[C@@H](O)[C@@H]3[C@@H]4C(=O)N(CC)C(=O)[C@H]4CC[C@@H]23)C=C[C@@H]1Oc1ccc(OC)cc1,x,x,x,-12%[17.5 µM],-11%[13.5 µM],x
O=C(OCC(=O)N1CCN(C(=O)c2ccco2)CC1)c1cccc(S(=O)(=O)N2CCc3ccccc32)c1,-5,x,x,3%,-11%,x
Cc1cc(NC(=O)CCCSc2nc(-c3ccco3)cc(C(F)(F)F)n2)no1,1,-17%,35,5%,10%,-2%
Cc1onc(-c2ccc(Cl)cc2Cl)c1-c1csc(COc2ccccc2)n1,-6,x,x,3%,u,x
O=[N+]([O-])c1ccc(C2=Nn3c(nnc3-c3ccc(Cl)cc3)SC2)o1,x,-10%,x,x,-9%[13.5 µM],-12%[11.4 µM]
CCOc1ccc(C(=O)NCC(C)C)cc1,-2,18µM*,7,6%,11%,-3%
N#Cc1cc2c(nc1SCC1COc3ccccc3O1)CCC2 (configuration not stated),2,25µM*,17,1%,u,-4%
c1ccc(C[n+]2cccc(-c3cc4ccccc4[nH]3)c2)cc1,x,3%,x,x,-13%[13.5 µM],5%[11.4 µM]
CCN(CC)S(=O)(=O)c1cccc(-c2n[nH]c(=S)n2/N=C/c2ccc(OC)cc2)c1,1,16µM*,17,-13%,u,-6%
COc1ccc(-n2nnc3c(SCC(=O)OCc4ccccc4)ncnc32)cc1,-3,-2%,-2,13%,-1%,-5%
CC(/C=C1\SC(=S)N(NS(=O)(=O)c2ccc(C)cc2)C1=O)=C\c1ccccc1,-11,x,x,7%,x,x

# Bioassay records: PubChem, National Center for Advancing Translational Sciences (NCATS)
